Laboratory results reported in PubChem BioAssay AID1159580 (chemical genetic matrix, 2015).
Several values for one entry are separate records, joined by “and”; a condition that tells them apart may be missing. Equal values may be shown once. In all, about 5,500 compounds went through this assay and about 2,000 (36%) were called active. Roughly 18% stayed inconclusive and do not appear here. No stated cut-off is given here; in the data, active means normalized growth mostly below about 0.91 (no sharp cut-off); inconclusive means no clear call, values can overlap the other calls; inactive means mostly above about 0.92. This is one part of the list.

Assay: chemical genetic growth profiling, strain panel (AID 1159580);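 further: tested at 20 µM; growth read once vehicle control cultures reached saturation at 30 °C; 1 = growth at the plate median or of vehicle wells; lower values mean less growth of the strain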
Conditions: S. cerevisiae deletion strains, growth OD

Measured: normalized growth

COc1cc2c3cc1Oc1cc(ccc1O)C[C@@H]1c4c(cc(OC)c(O)c4Oc4ccc(cc4)C[C@@H]3N(C)CC2)CC[N+]1(C)C
inactive: locus YAL021C, strain ccr4, hits give low values 1 | locus YAL026C, strain drs2, hits give low values 0.976 | locus YAL030W, strain snc1, hits give low values 1.01 | locus YBL061C, strain skt5, hits give low values 1 | locus YBR009C, strain hhf1, hits give low values 0.943 | locus YBR021W, strain FUR4, hits give low values 0.998 | locus YBR023C, strain chs3, hits give low values 0.997 | locus YBR171W, strain sec66, hits give low values 1.01 | locus YBR229C, strain ROT2, hits give low values 1 | locus YBR231C, strain swc5, hits give low values 1.02 | locus YBR279W, strain paf1, hits give low values 0.991 | locus YCL011C, strain gbp2, hits give low values 0.954 | locus YCL016C, strain dcc1, hits give low values 0.939 | locus YCL029C, strain bik1, hits give low values 0.999 | locus YCL069W, strain vba3, hits give low values 0.998 | locus YCR088W, strain abp1, hits give low values 0.997 | locus YDL005C, strain med2, hits give low values 1 | locus YDL035C, strain GPR1, hits give low values 1 | locus YDL040C, strain nat1, hits give low values 1.01 | locus YDL074C, strain BRE1, hits give low values 1.02 | locus YDL101C, strain DUN1, hits give low values 1.02 | locus YDL185W, strain tfp1, hits give low values 1.01 | locus YDL192W, strain arf1, hits give low values 0.998 | locus YDR001C, strain nth1, hits give low values 0.972 | locus YDR069C, strain doa4, hits give low values 1.02 | locus YDR101C, strain arx1, hits give low values 1 | locus YDR137W, strain rgp1, hits give low values 1 | locus YDR159W, strain sac3, hits give low values 0.927 | locus YDR162C, strain NBP2, hits give low values 1.03 | locus YDR195W, strain ref2 1.01 | locus YDR297W, strain sur2, hits give low values 1 | locus YDR318W, strain mcm21, hits give low values 0.994 | locus YDR334W, strain swr1, hits give low values 0.979 | locus YDR335W, strain msn5, hits give low values 0.995 | locus YDR388W, hits give low values 1 | locus YDR392W, strain spt3, hits give low values 0.769 | locus YDR502C, strain sam2, hits give low values 1 | locus YEL003W, strain gim4, hits give low values 1 | locus YEL037C, strain rad23, hits give low values 0.999 | locus YEL061C, strain CIN8 (second series), hits give low values 0.967 | locus YEL061C, strain CIN8, hits give low values 1.01 | locus YER015W, strain faa2, hits give low values 0.996 | locus YER016W, strain bim1, hits give low values 0.988 | locus YER110C, hits give low values 1.01 | locus YER111C, strain swi4, hits give low values 0.994 | locus YER155C, strain BEM2 (second series), hits give low values 1.05 | locus YER155C, strain BEM2, hits give low values 1.02 | locus YER167W, strain BCK2, hits give low values 1.01 | locus YFR010W, strain ubp6, hits give low values 0.989 | locus YGL078C, strain dbp3, hits give low values 0.993 | locus YGL086W, strain mad1, hits give low values 1.03 | locus YGL167C, strain pmr1, hits give low values 1 | locus YGL173C, strain kem1, hits give low values 1 | locus YGL227W, strain vid30, hits give low values 0.981 | locus YGL240W, strain doc1, hits give low values 1.02 | locus YGL248W, strain PDE1, hits give low values 1.02 | locus YGL253W, strain hxk2, hits give low values 0.978 | locus YGR135W, strain pre9, hits give low values 0.989 | locus YGR252W, strain gcn5, hits give low values 0.947 | locus YHR013C, strain ard1, hits give low values 0.943 | locus YHR027C, strain rpn1, hits give low values 0.988 | locus YHR030C, strain SLT2, hits give low values 1 and 0.98 | locus YHR079C, strain IRE1 (second series), hits give low values 1.01 | locus YHR079C, strain IRE1, hits give low values 0.981 | locus YHR094C, strain hxt1, hits give low values 0.996 | locus YHR129C, strain ARP1, hits give low values 1.02 | locus YHR142W, strain chs7, hits give low values 1 | locus YHR200W, strain rpn10, hits give low values 0.993 | locus YIL066C, strain RNR3, hits give low values 1.01 | locus YIL073C, strain SPO22, hits give low values 1.07 | locus YIL125W, strain kgd1, hits give low values 1.01 | locus YIR030C, strain dcg1, hits give low values 0.997 | locus YJL092W, strain hpr5, hits give low values 0.988 | locus YJL095W, strain BCK1 (second series), hits give low values 1 | locus YJL095W, strain BCK1, hits give low values 1.06 and 0.983 | locus YJL115W, strain asf1, hits give low values 0.983 | locus YJL129C, strain trk1, hits give low values 1 | locus YJL134W, strain LCB3, hits give low values 1.01 | locus YJL154C, strain vps35, hits give low values 0.992 | locus YJL164C, strain tpk1, hits give low values 0.957 | locus YJL166W, strain qcr8, hits give low values 1.04 | locus YJL168C, strain set2, hits give low values 1.01 | locus YJL187C, strain SWE1 (second series), hits give low values 1.04 | locus YJL187C, strain SWE1, hits give low values 1.01 | locus YJR043C, strain POL32, hits give low values 0.991 | locus YJR066W, strain TOR1, hits give low values 0.969 | locus YJR075W, strain HOC1, hits give low values 1.03
